Measurements taken from PubChem BioAssay AID1851 (National Center for Advancing Translational Sciences (NCATS), 2009).
The campaign covered roughly 16,000 compounds. About 4,000 (25%) were called active. Another 26% or so got no clear call; they are omitted. The list is a sample of the results. A number with no mark means an inactive call. Calls follow the shape of the dose curve; as a rule, active = well fitted curve in the direction sought with a large enough effect; inconclusive = small, poorly fitted or top-dose-only effect, or effect the other way; inactive = no such curve, though single readings can be large or run the other way.

target: Cytochrome P450 2C9 (Homo sapiens) (UniProt P11712); experiment: Cytochrome panel assay with activity outcomes; details: recombinant CYP, pro-luciferin dealkylation, luminescence, p450-cyp2c9; series mostly up to 57.1 µM
% is scaled to controls: 0 for no effect and ±100 for the full control effect.

Sequence of Cytochrome P450 2C9 (Homo sapiens) (P11712 whole entry, looked up): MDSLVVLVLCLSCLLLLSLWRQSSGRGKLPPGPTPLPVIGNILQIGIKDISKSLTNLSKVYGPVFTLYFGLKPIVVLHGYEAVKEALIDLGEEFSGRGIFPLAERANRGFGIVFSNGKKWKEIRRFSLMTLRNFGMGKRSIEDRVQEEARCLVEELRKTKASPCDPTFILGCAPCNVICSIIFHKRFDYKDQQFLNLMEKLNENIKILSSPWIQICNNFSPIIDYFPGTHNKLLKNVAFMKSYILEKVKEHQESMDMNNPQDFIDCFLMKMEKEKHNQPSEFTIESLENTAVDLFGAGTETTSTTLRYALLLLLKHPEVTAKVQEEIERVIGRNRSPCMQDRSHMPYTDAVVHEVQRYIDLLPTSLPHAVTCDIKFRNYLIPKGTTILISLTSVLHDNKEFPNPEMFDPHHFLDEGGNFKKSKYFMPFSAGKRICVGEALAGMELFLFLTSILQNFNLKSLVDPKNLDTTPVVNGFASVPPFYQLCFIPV

SMILES | activity, negative = inhibition | AC50
CCOC(=O)c1ccc(-c2ccc(CO)o2)cc1 | – | 15.8 µM (active)
Cc1ccccc1-c1nc(-n2ccnc2)c2ccccc2n1 | -7.55% [at 2.29 µM] | –
CCCCC(=O)NNC(=S)NC(=O)c1cccc([N+](=O)[O-])c1 | – | 10 µM (active)
FC(F)(F)c1nc2nc(Cl)c(Cl)nc2n1CCCN1CCOCC1 | – | 2.51 µM (active)
CN(C)c1ccnc(-c2ccccc2C(F)(F)F)n1 | 10.1% [at 2.29 µM] | –
O=C(O)[C@H](Cc1c[nH]c2ccccc12)N1C(=O)c2ccccc2C1=O | 6.23% [at 11.4 µM] | –
Cc1c(C)n(C(=O)CN2CCC(C)CC2)c2ccccc12 | – | inactive
C=CCCC(=O)Nc1nc(C)c(-c2csc(Nc3ccc(Cl)cc3)n2)s1 | – | 10 µM (active)
Cc1cccc(OCCCC(=O)Nc2ccccc2C(F)(F)F)c1 | – | inactive
O=C(OC(C(=O)NC1CCCC1)c1ccncc1)C1=Cc2ccccc2OC1 (stereo not given) | – | 2.82 µM (active)
O=C(NCCN1CCN(Cc2ccccc2)CC1)C1c2ccccc2C(=O)N2CCc3ccccc3C12 (stereo not given) | – | inactive
COc1ccc2cc(C)c3nnc(SCC(=O)Nc4nc(-c5ccccc5)cs4)n3c2c1 | – | 2.82 µM (active)
COCCn1c(=O)c(-c2cccs2)nc2cnc(N(C)C)nc21 | – | inactive
CCOC(=O)c1cnc(N(C)C)nc1SC(=N)N | -5.38% [at 11.4 µM] | –
CC(=O)N1CCC2(CCCN(Cc3nccs3)C2)CC1 | – | inactive
COc1ccc(/C=C2\SC(=O)N(CCNC(=O)C3CC(=O)N(c4ccccc4)C3)C2=O)cc1 (stereo not given) | – | 7.94 µM (active)
C[C@@H](CCc1ccc(O)cc1)NCCc1ccc(O)c(O)c1 | – | inactive
CC1=NN(C(=O)c2ccncc2)C(=O)[C@@H]1N=Nc1ccc2ccccc2c1 | -11.2% [at 11.4 µM] | –
CON(C)C(=O)c1nnc2c(n1)[nH]c1ccccc12 | -19% [at 11.4 µM] | –
NC(N)=NC(N)=Nc1ccc(S(=O)(=O)O)cc1 | 21.1% [at 11.4 µM] | –
N#C/C(=C(/O)CN1CCCCC1)c1nc(-c2ccc(Cl)cc2)cs1 | – | inactive
CCC(NC(=O)C1(C)CC1(Br)Br)c1ccc(C)cc1 (stereo not given) | – | 5.01 µM (active)
CCC(=O)c1ccc(OCC(O)CN(CCc2ccccc2)Cc2ccccc2)cc1 (stereo not given) | – | 3.16 µM (active)
Cc1nc2cnc(N3CCOCC3)nc2n(C)c1=O | – | inactive
CO[C@@H](C(C)C)[C@@H](C)[C@@H]1OC(=O)C[C@@H]1O | -15.2% [at 11.4 µM] | –
